# Data published in PubChem BioAssay AID588436 (Broad Institute, 2011).
# Screen size: about 350,000 compounds; about 550 (0.16%) were called active. No stated cut-off is given here; in the data, active means activation mostly above about 9.7% (no sharp cut-off); inconclusive means no clear call, values can overlap the other calls; inactive means mostly below about 3.7%. The entries come from a sample that favours actives as a whole.
# Experiment: inducers of Vibrio cholerae quorum light production without autoinducers, primary screen, BH1578 luxS cqsA deficient, single point (AID 588436)
# Conditions: V. cholerae BH1578 lux reporter, luminescence, 6 h, at 18.7 µM; hits give high values
row,SMILES,activation
1,c1ccc(Cc2cc[n+](Cc3ccccc3)cc2)cc1,-0.465% (inactive)
2,COc1ccc2[nH]c(=O)c(CN(Cc3cccnc3)S(=O)(=O)c3ccccc3F)cc2c1,0.282% (inactive)
3,CC1CN(C(=O)CN2C(=O)NC(C)(c3ccccc3)C2=O)CC(C)O1 (stereo not given),inactive
4,COC(=O)c1c(C(=O)OC)c2n(c1C)CCS2,-0.577% (inactive)
5,NC(=O)C1CC=CCC1C(=O)OCC(Cl)=C(Cl)Cl (stereo not given),-0.395% (inactive)
6,COc1ccc(C(C#N)N2N=C(C)CC2(C)C)cc1 (stereo not given),inactive
7,COC(=O)c1ccc(N(CC(=O)NC2CCCC2)C(=O)CNC(=O)c2ccco2)cc1,-0.813% (inactive)
8,CC(C)CNC(=O)COC(=O)/C=C/c1ccco1,180% (active)
9,CC(C)n1ncc2c(C(=O)N3CCN(Cc4cccs4)CC3)cc(C3CC3)nc21,-0.459% (inactive)
10,CCCC(=O)n1nc(NCc2ccc(OC)cc2)nc1NCc1ccc(OC)cc1,inactive
11,COc1ccc(Cl)cc1NC(=O)COc1ccc2c(c1)OCO2,-2.78% (inactive)
12,Cc1ccc(-c2nc(CS(=O)(=O)CC(=O)NCc3ccc4c(c3)OCO4)c(C)o2)cc1,-0.345% (inactive)
13,CCNC(=O)CCc1nc(-c2ccc(C(C)(C)C)cc2)no1,inactive
14,COc1ccccc1C(=O)NC(CCSC)C(=O)NNC(=O)c1csc(N2CCOCC2)n1 (stereo not given),inactive
15,COc1cccc(N(C(=O)CNC(=O)c2ccco2)C(C(=O)NC2CCCCC2)c2cccnc2)c1 (stereo not given),0.162% (inactive)
16,Cc1cccc(C)c1NC(=O)COC(=O)c1ccccc1O,-0.155% (inactive)
17,CSc1ccc(S(=O)(=O)NCc2ccc(Cl)cc2)cc1,-1.22% (inactive)
18,Cc1cccc(C(=O)OCC(=O)NCC(C)C)c1O,302% (active)
19,Cc1cc(=O)oc2cc(OC(C)C(=O)Nc3ccc(N4CCOCC4)cc3)ccc12 (stereo not given),inactive
20,O=C(c1ccc(F)cc1)N1CCC(C(=O)N2CCN(S(=O)(=O)c3ccccc3Br)CC2)CC1,inactive
21,CN(CCc1ccccc1)c1ccc([N+](=O)[O-])cn1,inactive
22,COc1ccc(CNS(=O)(=O)c2ccc(NC(=O)N3CCCCC3)cc2)cc1,inactive
23,Cn1nnnc1NCc1ccc(Cl)c(Cl)c1,inactive
24,O=C(NC1CCN(C(=S)NCc2ccco2)CC1)c1ccc(F)cc1,inactive
25,O=C(Nc1ccc(F)cc1)c1cc2c(s1)CCCC2,0.953% (inactive)

row,SMILES,activation
1,COc1cc(OC)cc(C(=O)Nc2ccc(-c3nc4ccccc4o3)c(O)c2)c1,-1.79% (inactive)
2,COc1ccc(CNC(=O)C(c2ccc(O)cc2)N(Cc2ccco2)C(=O)c2snc(C(N)=O)c2N)cc1 (stereo not given),0.29% (inactive)
3,CCNc1nc(NCC)nc(N(C)n2cnnc2)n1,-0.319% (inactive)
4,CN(CC(=O)NC1CCCCC1)S(=O)(=O)c1cccc2cccnc12,-0.233% (inactive)
5,CCNC(=S)Nc1ccc(OC(F)(F)F)cc1,20.7% (active)
6,Cc1cc(-n2cnc(-c3cn(C)nc3C)n2)no1,inactive
7,O=C(Cc1ccc2c(c1)CCCC2)Nc1ccccc1Cl,159% (active)
8,CC(=O)OCC(COC(C)=O)OC(C)=O,-1.4% (inactive)
9,Cc1nonc1C1CCCN1Cc1nc(-c2ccc(F)cc2F)oc1C (stereo not given),2.27% (inactive)
10,CCN(CC(=O)Nc1cc(Cl)ccc1C)C(=O)CSCc1ccccc1,1.13% (inactive)
11,CS(=O)(=O)N1CCC(C(=O)N2CCN(c3ccccc3)CC2)CC1,inactive
12,O=C(Nc1ccc2oc(-c3ccc4ccccc4c3)nc2c1)c1cccs1,25% (active)
13,O=[N+]([O-])c1ccc2nc(-c3ccccn3)[nH]c2c1,inactive
14,COCC1CCCCN1C(=O)c1cc(COc2ccc(C)c(C)c2)on1 (stereo not given),inactive
15,Cc1ccsc1-c1nc(CSCC(=O)NCCN2CCCC2)c(C)o1,-0.308% (inactive)
16,CCOP(=O)(OCC)C(Nc1cccc(C)c1)c1ccc(F)cc1 (stereo not given),-0.244% (inactive)
17,CNc1cncc(-c2cccc(C(=O)N3CCOCC3)c2)n1,3.33% (inactive)
18,OCCN1CCN(CCO)C1=S,-0.805% (inactive)
19,Cc1nc(-c2ccccc2)cn2c1nc1ccccc12,inactive
20,CN(C)c1ccc(CSc2ccccc2)cc1,inactive
21,O=C(COc1coc(CN2CCN(c3ccccc3F)CC2)cc1=O)N1CCc2ccccc21,-0.376% (inactive)
22,CCOc1ccc(OCc2cccc(C(=O)N(CC)CC)c2)cc1,-0.345% (inactive)
23,O=[N+]([O-])c1cnc2ccc3ccccc3c2c1,31.2% (active)
24,CCCS(=O)(=O)N1CCCC(C(=O)N2CCN(c3ccccc3)CC2)C1 (stereo not given),33.3% (active)
25,CCCCCCn1c(=O)n2n(c1=O)C[C@]1(OC(=O)NCc3ccc(OC)c(OC)c3)CN(S(=O)(=O)c3ccc(C)cc3)C[C@]1(O)C2,-2.08% (inactive)

row,SMILES,activation
1,CCCNC(=O)C1(C)CCCN(Cc2cccc(C(F)(F)F)c2)C1 (stereo not given),inactive
2,CC(NCc1cccs1)C(=O)Nc1cc(Cl)cc(Cl)c1 (stereo not given),-0.542% (inactive)
3,O=C(O)c1cc(S(=O)(=O)Nc2ccc3cn[nH]c3c2)ccc1Br,-0.342% (inactive)
4,COc1ccc2c(c1)c(C(=O)N/N=C/c1cccs1)c(C)n2C,-0.575% (inactive)
5,COc1ccccc1CN1CCN(C(=O)Cc2ccccc2)CC1,inactive
6,CC(C)Cc1ccc(S(=O)(=O)N2CCN(C(=O)c3ccco3)CC2)cc1,-6.25% (inactive)
7,O=C(Cc1ccc([N+](=O)[O-])cc1)Nc1ccc(C(=O)N2CCOCC2)cc1,inactive
8,CCOC(=O)c1c(-c2cccc(N)c2)cn2ccccc12,-1.18% (inactive)
9,O=S(=O)(NC1CCCCC1)c1ccc(F)c2ccccc12,-0.148% (inactive)
10,N#Cc1c(C(F)(F)F)cc(-c2cccs2)nc1N1CCCCC1,-0.871% (inactive)
11,O=C(O)C1CCCN1c1nc(Cl)ccc1[N+](=O)[O-] (stereo not given),inactive
12,COc1cc(C(=O)NCC(=O)NCCSc2ccc(Br)cc2)cc(OC)c1OC,inactive
13,CC(C)CC(=O)N1CCN(Cc2cccc(Cl)c2)CC1,inactive
14,Cc1ccc(SCC(=O)c2sc(-c3ccccc3)nc2C)cc1,25% (active)
15,Cc1c(C#N)c2ncn(CC#N)c(=O)c2n1-c1ccccc1,25% (active)
16,CCOC(=O)c1nnn(-c2nonc2-n2cccc2)c1CN1CCC(C(=O)OCC)CC1,inactive
17,CC(C)CC(=O)N1CCN(Cc2ccccc2Br)CC1,144% (active)
18,Cc1cccc(-n2c(SCC(=O)Nc3cccc(S(=O)(=O)NC4=NCCCCC4)c3)nc3ccccc3c2=O)c1C,-0.796% (inactive)
19,COc1cccc(NS(=O)(=O)c2ccc3[nH]cc(C(=O)NCCCOC(C)C)c(=O)c3c2)c1,inactive
20,CCN(CC(=O)NCc1ccc(Cl)cc1)C(=O)c1c(C)noc1C,inactive
21,CCN(CC(=O)NCC(=O)Nc1cccc(C)c1C)Cc1ccccc1,inactive
22,CCNC(=O)C1(C)CCN(Cc2ccc(C(=O)OCC)o2)C1 (stereo not given),-0.406% (inactive)
23,Cc1cc(C)c(S(=O)(=O)N(C)CC(=O)NCC2CCCO2)c(C)c1 (stereo not given),-0.212% (inactive)
24,Cc1ccc(CNC(=O)C2CCCN2S(=O)(=O)c2ccc3c(c2)C(C)(C)C(=O)N3C)cc1 (stereo not given),-0.135% (inactive)
25,COc1ccccc1NC(=O)c1cc(N2C(=O)C3C4CCC(C4)C3C2=O)ccc1Cl (stereo not given),inactive

row,SMILES,activation
1,COC(=O)C1=C(C)N=C2SC(C)C(=O)N2C1/C=C/c1ccccc1 (stereo not given),inactive
2,O=C(Nc1ccc2c(c1)CCC2)c1cccc(S(=O)(=O)Nc2ccccc2Cl)c1,0.69% (inactive)
3,COc1ccc(NC(=O)CN(C)C(=O)CC2CCCCC2)cc1,-0.68% (inactive)
4,CCCc1ccc(C(=O)[C@@H]2[C@@H](C(C)=O)N3c4ccc(F)cc4C=C[C@@H]3[C@@]23C(=O)Nc2ccccc23)cc1,-0.383% (inactive)
5,CCC(=O)NC(NCC1CCCO1)C(Cl)(Cl)Cl (stereo not given),16.7% (active)
6,CC1(C)C=C2[C@H]3CC[C@@H]4[C@@]5(C)CCC(=O)C(C)(C)[C@@H]5CC[C@@]4(C)[C@]3(C)CC[C@@]2(C(=O)O)CC1,inactive
7,COP1(=O)C[C@@H](O)[C@@H](O)[C@@H](COCc2ccccc2)O1 (stereo not given in full),inactive
8,COc1cccc(NC(=O)COC(=O)/C=C/c2ccco2)c1,inactive
9,CCCC(=O)Nc1ccc2c(c1)nc1n2CCSC1,-5% (inactive)
10,CC(=O)N1C(=O)C2(Nc3ccccc3N2)c2ccccc21,inactive
11,CC(C)CNC(=O)COC(=O)/C=C/c1ccccc1[N+](=O)[O-],13.6% (inactive)
12,O=C(Nc1ccccc1C(=O)N1CCOCC1)c1ccc(Cl)cc1,-0.216% (inactive)
13,O=C(Nc1ccc2ccccc2c1)Nc1ccc2snnc2c1,inactive
14,O=C(c1cccs1)n1nc(NCc2ccccc2)nc1NCc1ccccc1,-0.325% (inactive)
15,CCC(=O)Nc1ccc(S(=O)(=O)NCC2CCCO2)cc1 (stereo not given),-0.618% (inactive)
16,CCN1CN(Cc2ccccc2)CNC1=S,inactive
17,O=C(COC(=O)CNC(=O)C1CCCCC1)NCc1ccccc1,inactive
18,Cc1ccc(C(=O)Cc2nnc(C)s2)cc1,-0.621% (inactive)
19,COC(=O)c1ccc(C2NC(=O)NC(C)=C2C(=O)N(C)C)cc1 (stereo not given),-3.1% (inactive)
20,Cc1ccc(C)c(NC(=O)c2cc(-c3cc(C)cc(C)c3O)n[nH]2)c1,1.16% (inactive)
21,O=C(C1CC(=O)N(c2ccc(F)cc2)C1)N1CCN(c2ccccc2)CC1 (stereo not given),-0.28% (inactive)
22,O=C(NCc1ccc(Cl)cc1)C(=O)NCC1CCCN1S(=O)(=O)c1cccs1 (stereo not given),inactive
23,CCN(CC(=O)Nc1ccccc1C(F)(F)F)C(=O)CSCc1c(C)noc1C,inactive
24,CC1Cc2ccccc2N1S(=O)(=O)c1ccc(Cl)nc1 (stereo not given),inactive
25,COc1ccc(Cl)cc1NC(=O)COC(=O)c1ccc(Br)o1,78.5% (active)
